# Records with an inconclusive call do not appear. Active and inactive are the calls of the source. Unless noted, calls come from the whole dose curve; as a rule, active = well fitted curve in the direction sought with a large enough effect; inconclusive = small, poorly fitted or top-dose-only effect, or another doubt; inactive = no such curve, though single readings can be large; an effect the other way counts as inactive or inconclusive.
# Key:
# [1] = Quantitative High-Throughput drug screen in 47 multiple myeloma cell lines against the NCATS MIPE library collection: XG1_PLB cell viability assay (AID 1919866); note: nearly all actives have a fitted effect of over 35% in size
# Summary of the method: (§1)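 Plated at 500 cells per well, myeloma lines received MIPE 4.0 compounds by pin tool. Following 48 h culture at 37 °C, CellTiter-Glo luminescence gave viability relative to DMSO and media-only controls.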
# [2] = Quantitative High-Throughput drug screen in 47 multiple myeloma cell lines against the NCATS MIPE library collection: PE2_PLB cell viability assay (AID 1919869); note: nearly all actives have a fitted effect of over 35% in size; note: potency is the fitted concentration of half-maximal effect
# Summary of the method: as §1
# [3] = Quantitative High-Throughput drug screen in 47 multiple myeloma cell lines against the NCATS MIPE library collection: OPM2_DSMZ cell viability assay (AID 1919872); note: nearly all actives have a fitted effect of over 30% in size; note: potency is the fitted concentration of half-maximal effect
# Summary of the method: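 Myeloma cells (500 per well) were exposed to MIPE 4.0 compounds by pin transfer and incubated 48 hours at 37C, 5% CO2. Viability was read as ATP by CellTiter-Glo luminescence, normalised to DMSO (100%) and media-only (0%) wells.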
# [4] = Quantitative High-Throughput drug screen in 47 multiple myeloma cell lines against the NCATS MIPE library collection: KMS11_JCRBsus cell viability assay (AID 1919873); note: nearly all actives have a fitted effect of over 50% in size; note: potency is the fitted concentration of half-maximal effect
# Summary of the method: as §1
# [5] = Quantitative High-Throughput drug screen in 47 multiple myeloma cell lines against the NCATS MIPE library collection: KMS28BM_JCRB cell viability assay (AID 1919874); note: nearly all actives have a fitted effect of over 35% in size; note: potency is the fitted concentration of half-maximal effect
# Summary of the method: as §1
# [6] = qHTS drug screen for cell cycle checkpoint inhibitors in PARPi-resistant BRCA-mutant ovarian cancer cell lines. (AID 1963452; calls by dose curve; note: potency is the fitted concentration of half-maximal effect); conditions: PEO1/OlaR viability, CellTiter-Glo luminescence, 96 h; for Z-AUC: stronger effect = lower value
# Summary of the method: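 PEO1, PEO4 and PEO1/OlaR ovarian cancer cells, 600 per well, exposed 96 h at 37C to a dilution series. Viability read by CellTiter-Glo luminescence, normalized to DMSO and empty wells; activity summarized as Z-AUC.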
# [7] = qHTS for identification of novel therapeutic agents for treatment of microphthalmiaassociated transcription factor (MiT) renal cell carcinoma (RCC) (AID 1963991; calls by dose curve; note: potency is the fitted concentration of half-maximal effect); conditions: CellTiter-Glo, 48 h; for z-score: stronger effect = lower value; for Potency: active = Z-AUC below -0.8 in all three lines
# Summary of the method: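 Three TFE3-fusion RCC cell lines (UOK109, UOK124, UOK145), 500 cells/well, were exposed to the 1912-compound MIPE 4.0 library for 48 hours at 37 C. Viability was read by CellTiter-Glo luminescence, normalised to DMSO (100%) and empty wells (0%), with 11-concentration curve fits.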
# [8] = qHTS profiling for inhibitors of Plasmodium falciparum proliferation (AID 504749); note: potency is the fitted concentration of half-maximal effect;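 for activity, negative = inhibition: 0% = DMSO vehicle and full inhibition = artemisinin control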; for all read-outs here: nearly all actives have a fitted effect of over 60% in size; conditions: P. falciparum in erythrocytes, SYBR Green DNA, 72 h; for activity, negative = inhibition: at 12.8 µM (top of the series)
# Summary of the method: (§2)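 Three-day growth assay of blood-stage parasites in erythrocytes (0.3% parasitemia, 2.5% hematocrit) at 37 C, 5% CO2, quantified by SYBR Green DNA staining after overnight detergent lysis.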
# 3D7 = test: as above; conditions: P. falciparum in erythrocytes, SYBR Green DNA, 72 h; series mostly up to 28.7 µM
# Summary of the method: as §2
# 7G8 = test: as above; conditions: P. falciparum in erythrocytes, SYBR Green DNA, 72 h; series mostly up to 28.7 µM
# Summary of the method: as §2
# AA1029 = test: as above; conditions: P. falciparum in erythrocytes, SYBR Green DNA, 72 h; series mostly up to 28.7 µM
# Summary of the method: as §2
# AS120 = test: as above; conditions: P. falciparum in erythrocytes, SYBR Green DNA, 72 h; series mostly up to 28.7 µM
# Summary of the method: as §2
# ATS189 = test: as above; conditions: P. falciparum in erythrocytes, SYBR Green DNA, 72 h; series mostly up to 28.7 µM
# Summary of the method: as §2
# ATS95 = test: as above; conditions: P. falciparum in erythrocytes, SYBR Green DNA, 72 h; series mostly up to 28.7 µM
# Summary of the method: as §2
# C2A = test: as above; conditions: P. falciparum in erythrocytes, SYBR Green DNA, 72 h; series mostly up to 28.7 µM
# Summary of the method: as §2
# CP185 = test: as above; conditions: P. falciparum in erythrocytes, SYBR Green DNA, 72 h; series mostly up to 28.7 µM
# Summary of the method: as §2
# [9] = Quantitative High-Throughput drug screen in 47 multiple myeloma cell lines against the NCATS MIPE library collection: VP6_DJ cell viability assay (AID 1919867); note: nearly all actives have a fitted effect of over 40% in size; note: potency is the fitted concentration of half-maximal effect
# Summary of the method: as §1
# [10] = Quantitative High-Throughput drug screen in 47 multiple myeloma cell lines against the NCATS MIPE library collection: UTMC2_PLB cell viability assay (AID 1919868); conditions: CellTiter-Glo ATP luminescence, 48 h; viability (% of DMSO control): at 45.8 µM (top of the series) unless noted; note: nearly all actives have a fitted effect of over 55% in size; note: potency is the fitted concentration of half-maximal effect
# Summary of the method: as §1
# [11] = Quantitative High-Throughput drug screen in 47 multiple myeloma cell lines against the NCATS MIPE library collection: RPMI8226_ATCC cell viability assay (AID 1919871); note: nearly all actives have a fitted effect of over 30% in size; note: potency is the fitted concentration of half-maximal effect
# Summary of the method: as §1
# [12] = Quantitative High-Throughput drug screen in 47 multiple myeloma cell lines against the NCATS MIPE library collection: PCM6_Riken cell viability assay (AID 1919870); note: nearly all actives have a fitted effect of over 30% in size; note: potency is the fitted concentration of half-maximal effect
# Summary of the method: as §1
# [13] = measured here: PEO1 parental Z-AUC
# [14] = TFE3-RCC UOK109 viability, measured here: UOK109 Z-AUC
# [15] = TFE3-RCC viability, measured here: UOK124 Z-AUC
# [16] = TFE3-RCC viability, measured here: UOK145 Z-AUC
structure (smiles),measurement,setting,value
COC(=O)C[C@](O)(CCCC(C)(C)O)C(=O)O[C@@H]1C(OC)=C[C@]23CCCN2CCc2cc4c(cc2[C@H]13)OCO4,Potency,[1],inactive
same,Potency,[2],20900 nM (active)
same,Potency,[3],inactive
same,Potency,[4],29600 nM (active)
same,Potency,[5],10500 nM (active)
same,Potency,[6],436 nM (active)
same,Z-AUC,[6]; [13],-2.08
same,Z-AUC,[6]; measured here: PEO4 Z-AUC,-2.6
same,z-score,[7]; [14],0.959
same,z-score,[7]; [15],0.544
same,z-score,[7]; [16],0.67
same,Potency,[8]; parasite line A,25.1 nM (active)
same,Potency,[8]; parasite line B,25.1 nM (active)
same,Potency,3D7,25.1 nM (active)
same,Potency,7G8,11.2 nM (active)
same,Potency,AA1029,25.1 nM (active)
same,Potency,AS120,15.8 nM (active)
same,Potency,ATS189,31.6 nM (active)
same,Potency,ATS95,28.2 nM (active)
same,Potency,C2A,22.4 nM (active)
same,Potency,CP185,35.5 nM (active)
C[C@H]1C[C@@H]2[C@@H]([C@@H](O)C[C@@]3(C)[C@H]2CC[C@]3(O)C(=O)CO)[C@@]2(C)C=CC(=O)C=C12,Potency,[1],inactive
same,Potency,[2],inactive
same,Potency,[3],inactive
same,Potency,[4],105 nM (active)
same,Potency,[5],inactive
same,z-score,[7]; [14],0.15
same,z-score,[7]; [15],0.208
same,z-score,[7]; [16],0.428
same,"activity, negative = inhibition",[8]; parasite line A,-0.344% (inactive)
same,"activity, negative = inhibition",[8]; parasite line B,-25.6% (inactive)
same,Potency,3D7,inactive
same,Potency,7G8,inactive
same,Potency,AA1029,inactive
same,Potency,AS120,inactive
same,Potency,ATS189,inactive
same,Potency,ATS95,inactive
same,Potency,C2A,inactive
same,Potency,CP185,inactive
O=C(O)[C@H](Cc1c[nH]c2ccccc12)N1C(=O)c2ccccc2C1=O,Potency,[9],48100 nM (active)
same,viability (% of DMSO control),[10],115% [at 92.2 µM] (active)
same,Potency,[11],inactive
same,Potency,[3],inactive
same,Potency,[4],inactive
same,Potency,[5],inactive
same,Z-AUC,[6],1.05 (inactive)
same,Z-AUC,[6]; [13],0.982
same,Z-AUC,[6]; measured here: PEO4 Z-AUC,0.872
same,z-score,[7]; [14],0.59
same,z-score,[7]; [15],0.462
same,z-score,[7]; [16],0.777
Cn1c(=O)n(-c2ccc(C(C)(C)C#N)cc2)c2c3cc(-c4cnc5ccccc5c4)ccc3ncc21,Potency,[10],9.3 nM (active)
same,Potency,[11],10.5 nM (active)
same,Potency,[3],74.3 nM (active)
same,Potency,[5],20.9 nM (active)
same,Potency,[6],2 nM (active)
same,Z-AUC,[6]; [13],-1.42
same,Z-AUC,[6]; measured here: PEO4 Z-AUC,-1.44
CC(C)(C)c1cc(NC(=O)Nc2ccc(-c3cn4c(n3)sc3cc(OCCN5CCOCC5)ccc34)cc2)no1,Potency,[2],148 nM (active)
same,Potency,[12],inactive
same,Potency,[3],5260 nM (active)
same,Potency,[5],inactive
same,Z-AUC,[6],1.23 (inactive)
same,Z-AUC,[6]; [13],0.804
same,Z-AUC,[6]; measured here: PEO4 Z-AUC,0.987
Cc1ccc2nc(NC(=O)CSc3nc4c(c(=O)n3-c3ccccc3)SCC4)sc2c1,Potency,[9],9350 nM (active)
same,Potency,[10],inactive
same,Potency,[2],9350 nM (active)
same,Potency,[3],20900 nM (active)
same,Potency,[4],8330 nM (active)
same,Potency,[5],9350 nM (active)
same,Z-AUC,[6],1.55 (inactive)
same,Z-AUC,[6]; [13],1.46
same,Z-AUC,[6]; measured here: PEO4 Z-AUC,1.44
Cc1ccc(S(=O)(=O)Nc2cc(Cl)ccc2C(=O)Nc2nc(-c3ccccc3)cs2)cc1,Potency,[9],6620 nM (active)
same,Potency,[2],5900 nM (active)
same,Potency,[11],16600 nM (active)
same,Potency,[4],10500 nM (active)
same,Z-AUC,[6],-0.703 (inactive)
same,Z-AUC,[6]; [13],-0.778
same,Z-AUC,[6]; measured here: PEO4 Z-AUC,-1.08
Cc1coc2c1C(=O)C(=O)c1c-2ccc2c1CCCC2(C)C,Potency,[9],20900 nM (active)
same,Potency,[3],16600 nM (active)
same,Potency,[5],inactive
same,Z-AUC,[6],1.2 (inactive)
same,Z-AUC,[6]; [13],0.989
same,Z-AUC,[6]; measured here: PEO4 Z-AUC,0.949
CCc1c2c(nc3ccc(O)cc13)-c1cc3c(c(=O)n1C2)COC(=O)[C@]3(O)CC,Potency,[9],662 nM (active)
same,Potency,[12],296 nM (active)
same,Potency,[11],1320 nM (active)
same,Potency,[3],1180 nM (active)
same,Potency,[4],662 nM (active)
same,Potency,[5],74.3 nM (active)
same,Potency,[6],6.2 nM (active)
same,Z-AUC,[6]; [13],-3.8
same,Z-AUC,[6]; measured here: PEO4 Z-AUC,-3.13
same,Potency,[7]; TFE3-RCC UOK109 viability,469 nM (active)
same,z-score,[7]; [14],-1.63
same,z-score,[7]; [15],-2.08
same,z-score,[7]; [16],-2.56
CS(=O)(=O)N1CCN(Cc2cc3nc(-c4cccc5[nH]ncc45)nc(N4CCOCC4)c3s2)CC1,Potency,[11],264 nM (active)
same,Potency,[7]; TFE3-RCC UOK109 viability,105 nM (active)
same,z-score,[7]; [14],-1.55
same,z-score,[7]; [15],-1.58
same,z-score,[7]; [16],-1.5
CCN1CCN(Cc2ccc(-c3cc4c(N[C@H](C)c5ccccc5)ncnc4[nH]3)cc2)CC1,Potency,[10],662 nM (active)
same,Potency,[12],1660 nM (active)
same,Potency,[4],3720 nM (active)
same,Potency,[5],2960 nM (active)
CCn1nnc2c(N3CCOCC3)nc(-c3ccc(NC(=O)Nc4ccc(C(=O)N5CCN(C)CC5)cc4)cc3)nc21,Potency,[10],5.3 nM (active)
same,Potency,[12],33.2 nM (active)
same,Potency,[3],93.5 nM (active)
same,Potency,[4],23.5 nM (active)
same,Potency,[5],4.2 nM (active)
same,Z-AUC,[6],-0.869 (inactive)
same,Z-AUC,[6]; [13],-1.58
same,Z-AUC,[6]; measured here: PEO4 Z-AUC,-1.65
same,Potency,[7]; TFE3-RCC UOK109 viability,526 nM (active)
same,z-score,[7]; [14],-1.28
same,z-score,[7]; [15],-1.68
same,z-score,[7]; [16],-1.94
C=CC(=O)N1CCC[C@@H](n2nc(-c3ccc(Oc4ccccc4)cc3)c3c(N)ncnc32)C1,Potency,[11],20900 nM (active)
same,Z-AUC,[6],0.296 (inactive)
same,Z-AUC,[6]; [13],0.501
same,Z-AUC,[6]; measured here: PEO4 Z-AUC,0.517
CCCCCN(CCC12CC3CC(CC(C3)C1)C2)C(=O)NCCCc1ccncc1,Potency,[10],18700 nM (active)
same,Potency,[11],20900 nM (active)
same,Potency,[3],inactive
same,Potency,[4],16600 nM (active)
same,Potency,[5],8330 nM (active)
same,Z-AUC,[6],-0.0878 (inactive)
same,Z-AUC,[6]; [13],0.162
same,Z-AUC,[6]; measured here: PEO4 Z-AUC,-0.141
Cc1cnc(-c2cnc(NCCNc3ccc(C#N)cn3)nc2-c2ccc(Cl)cc2Cl)[nH]1,Potency,[9],10500 nM (active)
same,Potency,[10],13200 nM (active)
same,Potency,[2],23500 nM (active)
same,Potency,[12],13200 nM (active)
same,Z-AUC,[6],1.35 (inactive)
same,Z-AUC,[6]; [13],0.904
same,Z-AUC,[6]; measured here: PEO4 Z-AUC,0.844
Cc1ccc(CN2CCNCC2)cc1NC(=O)CNc1ccc(F)c(F)c1,Potency,[2],inactive
same,Potency,[12],inactive
same,Potency,[11],inactive
same,Potency,[3],inactive
same,Z-AUC,[6],-0.297 (inactive)
same,Z-AUC,[6]; [13],-0.179
same,Z-AUC,[6]; measured here: PEO4 Z-AUC,-0.154
CS(=O)(=O)c1ccc(-c2cnc(N)c(C(=O)Nc3ccccc3)n2)cc1,Potency,[9],inactive
same,Potency,[11],inactive
same,Potency,[3],inactive
same,Potency,[5],inactive
same,Z-AUC,[6],-0.54 (inactive)
same,Z-AUC,[6]; [13],-0.901
same,Z-AUC,[6]; measured here: PEO4 Z-AUC,-1.14
same,z-score,[7]; [14],0.172
same,z-score,[7]; [15],0.911
same,z-score,[7]; [16],0.761

# Source: PubChem BioAssay (NCATS)
